Compounds with a hit are over-represented: about 17% of the library has one in this group of screens.
TDP1 cell CPT: growth inhibition of DT40 Tdp1-/-;hTDP1 cells with camptothecin (screen for TDP1 inhibitors). chicken DT40 Tdp1-/-;hTDP1 cells + 20 nM CPT, ATP luminescence, 48 h. Potency, µM (highest dose often 46.2 µM), hits mostly inhibitors. 420,000 compounds, 12% hits. AID 686979; further: nearly all actives have a fitted effect of over 55% in size
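Chicken DT40 Tdp1-/- cells stably complemented with human TDP1 were seeded at 400 cells/well in medium containing 20 nM camptothecin, exposed to pin-transferred compounds, and grown at 37 °C for at least 48 hr. Viability was read as ATP luminescence.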
HT1080 IDH1KD tx: toxicity to HT-1080 IDH1 knockdown cells (counter line); Potency, µM (highest dose often 46.1 µM), hits mostly cytotoxic; 360,000 compounds, 2% hits; AID 686971; HT-1080 IDH1 knockdown viability, ATP luminescence, 48 h
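In this qHTS, HT-1080 cells depleted of IDH1 are exposed for 48 h at 37 °C to compound titrations. Toxicity is scored from CellTiter-Glo luminescence, with DMSO as full viability and medium alone as none.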
HepG2 viability: kills HepG2 cells in TGF-b inhibitor counter-screen. HepG2 CAGA-GFP viability, ATP luminescence, 18 h. Potency, µM (series often up to 46.1 µM), actives largely listed as cytotoxic. 410,000 compounds, 0.76% hits
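HepG2 CAGA-GFP cells (1000/well, DMEM with 1% FBS) received compound, then TGF-beta at 500 pg/mL final, and were incubated 18 hours at 37 degrees C. Viability was read by CellTiter-Glo luminescence. Media-only wells were set as complete cell-killing and DMSO as no toxicity.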
TGFb inhibitor: blocks TGF-b signaling | HepG2 CAGA-GFP TGF-b/SMAD3 reporter, GFP fluorescence, 18 h; TGF-beta stimulated, 500 pg/mL final | 410,000 compounds, 1.2% hits | Potency, µM (titrated, usually from 46.1 µM), actives largely listed as inhibitors; further: nearly all actives have a fitted effect of over 65% in size
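Per well, imaged GFP fluorescence of HEPG2 CAGA-GFP cells gives the signal; cells get compound, then TGF-beta (500 pg/mL final), 18 h at 37 degrees C; %Activity versus -TGF-beta and +DMSO controls.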
HT1080NT lethal: kills 2HG-producing HT-1080-NT fibrosarcoma cells. HT-1080-NT fibrosarcoma viability, CellTiter-Glo ATP luminescence, 48 h. Potency, µM (doses to about 46.1 µM), usual class: cytotoxic. 360,000 compounds, 1.6% hits. AID 686970;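 further: NT is the 2HG producing partner of a matched IDH1 knockdown line; nearly all actives have a fitted effect of over 55% in size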
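HT-1080-NT fibrosarcoma cells (2HG-overproducing), 750 cells/well in RPMI with 5% FBS, dosed after 2 h and incubated 48 h at 37C. CellTiter-Glo luminescence normalized to DMSO and no-cell wells; concentration-response curves fitted and classed.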
DT40 TDP1 no CPT: qHTS for Inhibitors of human tyrosyl-DNA phosphodiesterase 1 (TDP1): qHTS in cells in absence of CPT. DT40 Tdp1-/- hTDP1 cells, no CPT, ATP luminescence, 48 h. Potency, µM (top dose mostly 46.2 µM), most hits filed as inhibitors. 420,000 compounds, 15% hits; further: nearly all actives have a fitted effect of over 55% in size
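No-CPT arm: Tdp1-/-;hTDP1 DT40 cells (400/well) plus compounds, incubated ≥48 hr at 37 °C. Readout CellTiter-Glo luminescence.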
Numbers stand for hits. The call rests on the fitted dose curve; in most records, active means well fitted curve in the direction sought with a large enough effect; inconclusive means small, poorly fitted or top-dose-only effect, or another doubt; inactive means no such curve, though single readings can be large; an effect the other way counts as inactive or inconclusive.

For COc1ccc(-c2noc(CN3CCN(c4ccccc4OC)CC3)n2)cc1OC the results were TDP1 cell CPT 21µM, HepG2 viability inactive, TGFb inhibitor inactive and DT40 TDP1 no CPT inconclusive.
COc1ccc(-n2c(=O)cnc3cnc(Oc4ccccc4)nc32)cc1 was read as TDP1 cell CPT inactive and DT40 TDP1 no CPT inconclusive.
Cc1ccc(S(=O)(=O)NCc2ccccc2)cc1C(=O)N(C)Cc1ccc(F)cc1 was read as TDP1 cell CPT inconclusive, HT1080 IDH1KD tx inactive, HepG2 viability inactive, TGFb inhibitor inconclusive, HT1080NT lethal inactive and DT40 TDP1 no CPT inconclusive.
`Cc1ccc(S(=O)(=O)N2CCc3cc4c(cc3C2C)OCCCO4)cc1` (stereo not drawn) gave TDP1 cell CPT 18µM, HT1080 IDH1KD tx inactive, HepG2 viability inactive, TGFb inhibitor inactive, HT1080NT lethal inconclusive and DT40 TDP1 no CPT inconclusive.
Cc1ccccc1OCCCC(=O)NCc1ccco1 was read as TDP1 cell CPT inactive, HT1080 IDH1KD tx inactive, HepG2 viability inactive, TGFb inhibitor inactive, HT1080NT lethal inactive and DT40 TDP1 no CPT inactive.
`COc1cccc(-c2cnc(C(O)c3ccc(Cl)c(F)c3)[nH]2)c1` (stereo not drawn) gave TDP1 cell CPT 15µM, HT1080 IDH1KD tx inactive, HepG2 viability inactive, TGFb inhibitor inactive, HT1080NT lethal inactive and DT40 TDP1 no CPT inconclusive.
`O=C(OCC(O)C(O)C(O)C(SCc1ccccc1)SCc1ccccc1)c1ccccc1` (stereo not drawn) gave TDP1 cell CPT 29µM, HT1080 IDH1KD tx inconclusive, HepG2 viability inactive, TGFb inhibitor inconclusive, HT1080NT lethal inactive and DT40 TDP1 no CPT inconclusive.
Cc1cc(C)n(-c2nc(N(c3ccccc3)c3ccccc3)nc(-n3nc(C)cc3C)n2)n1 was read as TDP1 cell CPT 18.4µM, HT1080 IDH1KD tx inactive, HepG2 viability inactive, TGFb inhibitor inconclusive, HT1080NT lethal inactive and DT40 TDP1 no CPT 13µM.
Screening CCOc1ccc(N(C)S(=O)(=O)c2ccc3[nH]cc(C(=O)NCC(OC)OC)c(=O)c3c2)cc1 returned TDP1 cell CPT inconclusive, HT1080 IDH1KD tx inactive, HepG2 viability inactive, TGFb inhibitor inactive, HT1080NT lethal inactive and DT40 TDP1 no CPT 26µM.
For CCCCNC(=O)C1CCN(C(=O)N2CC(C)Oc3ccc(Cl)cc32)CC1 (stereo not drawn) the results were TDP1 cell CPT inconclusive, HepG2 viability inactive, TGFb inhibitor inactive and DT40 TDP1 no CPT 20.6µM.
Screening C[C@@H]1CCCCO[C@H](CN(C)C)[C@H](C)CN([C@@H](C)CO)C(=O)c2cc(NC(=O)Nc3ccc(C(F)(F)F)cc3)ccc2O1 returned TDP1 cell CPT inconclusive, HT1080 IDH1KD tx inactive, HepG2 viability inactive, TGFb inhibitor inactive, HT1080NT lethal inactive and DT40 TDP1 no CPT inactive.
Screening CCN1C(=O)[C@H]2[C@@H](c3ccc(-c4cccc(Cl)c4)c(OC)c3)N[C@@](CC(C)C)(C(=O)OC)[C@H]2C1=O returned TDP1 cell CPT inconclusive, HT1080 IDH1KD tx inactive, HepG2 viability inactive, TGFb inhibitor inactive, HT1080NT lethal inactive and DT40 TDP1 no CPT inconclusive.
`CC(C)(C)c1ccc(OCC(=O)NC(Cc2c[nH]c3ccccc23)C(=O)O)cc1` (stereo not drawn) gave TDP1 cell CPT inactive, HepG2 viability inactive, TGFb inhibitor inactive and DT40 TDP1 no CPT inactive.
For COc1ccc(-c2csc(NC(=O)CS(=O)(=O)c3ccccc3)n2)cc1 the results were TDP1 cell CPT inconclusive, HT1080 IDH1KD tx inactive, HepG2 viability inactive, TGFb inhibitor inactive, HT1080NT lethal inactive and DT40 TDP1 no CPT 23µM.
Screening Cc1ccc(NC(=O)CN2C(=O)NC3(CCCc4ccccc43)C2=O)cc1S(=O)(=O)N1CCOCC1 (stereo not drawn) returned TDP1 cell CPT inactive, HT1080 IDH1KD tx inactive, HepG2 viability inactive, TGFb inhibitor inactive, HT1080NT lethal inactive and DT40 TDP1 no CPT inconclusive.
